From PubChem BioAssay
Mtb BioA inh: BioA (M. tuberculosis) enzyme inhibition; purified M. tuberculosis BioA enzyme, plate reader; inhibition, % at 9.99 µM; actives 0.096% (n = 360,000); AID 602481; in the data active means inhibition above about 40%
GDH-TPI counter-1: GDH-TPI coupled enzyme inhibition counter-screen. inhibition, % at 4.8 µM. AID 588335. actives 1.2% (n = 360,000). GDH-TPI coupled enzyme counterscreen, NADH absorbance; in the data active means inhibition above about 30%;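 further: 0% = DMSO wells and 100% = wells lacking the enzyme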
BH1578 lux ind: inducers of Vibrio cholerae quorum light production without autoinducers. V. cholerae BH1578 lux reporter, luminescence, 6 h. activation, % at 18.7 µM. actives 0.16% (n = 350,000); in the data active means activation mostly above about 9.7%, no sharp cut-off
FBA Mtb inh: inhibits M. tuberculosis FBA enzyme | inhibition, % at 1 µM | P9WQA3 | purified M. tuberculosis FBA, fluorescence read-out | actives 2.3% (n = 360,000);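 further: 0% = vehicle and 100% = reference inhibitor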
Target sequence (P9WQA3 whole entry, looked up): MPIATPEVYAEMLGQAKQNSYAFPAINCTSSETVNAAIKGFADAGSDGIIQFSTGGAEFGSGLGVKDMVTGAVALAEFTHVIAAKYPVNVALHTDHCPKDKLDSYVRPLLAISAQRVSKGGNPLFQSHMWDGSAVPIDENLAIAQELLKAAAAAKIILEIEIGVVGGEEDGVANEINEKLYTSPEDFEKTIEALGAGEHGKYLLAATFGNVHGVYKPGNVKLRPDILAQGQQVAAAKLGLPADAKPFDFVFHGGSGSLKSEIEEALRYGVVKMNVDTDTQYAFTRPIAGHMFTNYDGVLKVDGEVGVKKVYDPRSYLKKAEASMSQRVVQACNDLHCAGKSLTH
Mtb FBA inh conf: Mtb FBA inhibition, confirmed; shares compounds with FBA Mtb inh; purified M. tuberculosis FBA, fluorescence read-out; inhibition, % at 1 µM; actives 78% (n = 5,600);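 further: 0% = vehicle wells and 100% = reference inhibitor wells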
GDH-TPI counter-2: counter-screen for M. tuberculosis FBA inhibitors: GDH-TPI coupled enzyme inhibition. shares compounds with FBA Mtb inh. GDH-TPI coupled enzyme counterscreen, fluorescence. inhibition, % at 1 µM. actives 81% (n = 5,600); in the data active means inhibition above about 10%
Starred values were filed as active, the others as inactive. This is a sample that favours compounds with a hit; in the whole collection about 3% have one here. Unless noted, no stated cut-off is given here; in the data, active means inhibition above about 27%; inactive means the rest.

Results for Cc1cccc(Oc2nc3ccccn3c(=O)c2/C=C(\C#N)C(=O)NC2CCS(=O)(=O)C2)c1C (stereo unspecified) ?
Mtb BioA inh: 0; GDH-TPI counter-1: 8; BH1578 lux ind: 0; FBA Mtb inh: 51*; Mtb FBA inh conf: 107*; GDH-TPI counter-2: 80*

Results for O=C(O)COc1c(-c2ccco2)oc2ccccc2c1=O ?
GDH-TPI counter-1: 25; BH1578 lux ind: -1; FBA Mtb inh: 46*; Mtb FBA inh conf: active; GDH-TPI counter-2: active

What do the screens show for `C[C@H](CO)N1C[C@H](C)[C@@H](CN(C)S(=O)(=O)c2ccc(F)cc2)OCCCC[C@H](C)Oc2ccc(NS(=O)(=O)c3cn(C)cn3)cc2C1=O`?
Mtb BioA inh: 0

How did O=C(OCc1cc2ccccc2[nH]c1=O)c1ccco1 do in these assays?
Mtb BioA inh: 2; GDH-TPI counter-1: 15; BH1578 lux ind: -6; FBA Mtb inh: -1

Results for Cc1noc(C)c1S(=O)(=O)Nc1cccc2c1O[C@H](CN(C)Cc1ccc3c(c1)OCO3)[C@H](C)CN([C@H](C)CO)C2=O ?
Mtb BioA inh: 1

How did CC(C)Sc1nc(N)c2c3c(sc2n1)CN(C)CC3 do in these assays?
Mtb BioA inh: 4; GDH-TPI counter-1: 23; BH1578 lux ind: -1; FBA Mtb inh: 26

How did CCCN(CCC)Cc1c(C(=O)N/N=C/c2c[nH]c3ccccc23)nnn1-c1nonc1N do in these assays?
Mtb BioA inh: 0; GDH-TPI counter-1: -3; BH1578 lux ind: 0; FBA Mtb inh: 22

What do the screens show for `COc1ccc(S(=O)(=O)N(C)C[C@@H]2Oc3ncc(-c4cccc(OC)c4)cc3C(=O)N([C@H](C)CO)C[C@@H]2C)cc1`?
Mtb BioA inh: -6

Results for COc1ccc(OC)c(/C=N/NC(=O)CNC(=O)c2ccc(S(=O)(=O)N3CCCC3)cc2)c1 ?
GDH-TPI counter-1: 3; BH1578 lux ind: 0; FBA Mtb inh: 36*; Mtb FBA inh conf: 165*; GDH-TPI counter-2: 121*

What do the screens show for `C[C@H](CO)N1C[C@H](C)[C@H](CN(C)C)Oc2cc(C#Cc3ccncc3)ccc2S1(=O)=O`?
Mtb BioA inh: 0

What do the screens show for `Cc1cccc2cc(C#N)c(NCCNC(=S)NCCCN3CCOCC3)nc12`?
Mtb BioA inh: 1; GDH-TPI counter-1: -6; BH1578 lux ind: 0; FBA Mtb inh: 31*; Mtb FBA inh conf: 146*; GDH-TPI counter-2: 108*

What do the screens show for `CCCCn1c(NS(=O)(=O)c2ccccc2)c(C(=O)OCC)c2nc3ccccc3nc21`?
GDH-TPI counter-1: 16; BH1578 lux ind: inactive; FBA Mtb inh: 53*; Mtb FBA inh conf: 194*; GDH-TPI counter-2: 151*

How did CN1CCN(C(=O)[C@@H]2[C@@H](CO)[C@@H]3Cn4c(ccc(-c5cccnc5)c4=O)[C@@H]3N2CC2CC2)CC1 do in these assays?
Mtb BioA inh: -1

Results for Cc1ccc2[nH]c3c(N4CCc5ccccc5C4)ncnc3c2c1 ?
Mtb BioA inh: 2; GDH-TPI counter-1: 17; BH1578 lux ind: -1; FBA Mtb inh: 9

How did Cc1noc(C)c1NC(=O)Nc1cccc2c1O[C@@H](CN(C)C(=O)Nc1ccccc1)[C@H](C)CN([C@@H](C)CO)C2=O do in these assays?
Mtb BioA inh: -2

How did CCCCN(C)C(=O)c1cc2cc3ccc(OC)cc3nc2o1 do in these assays?
Mtb BioA inh: -1; GDH-TPI counter-1: 15; BH1578 lux ind: inactive; FBA Mtb inh: 78*; Mtb FBA inh conf: 3; GDH-TPI counter-2: 2

Results for COc1cc2cc(C(=O)O)[nH]c2c(OC)c1OC ?
Mtb BioA inh: -4; GDH-TPI counter-1: -12; BH1578 lux ind: inactive; FBA Mtb inh: 35*; Mtb FBA inh conf: 112*; GDH-TPI counter-2: 74*

Results for Cc1cccc(Oc2nc3ccccn3c(=O)c2/C=C(\C#N)C(=O)NC2CCS(=O)(=O)C2)c1 (stereo unspecified) ?
GDH-TPI counter-1: 3; BH1578 lux ind: 0; FBA Mtb inh: 18

What do the screens show for `COCC(=O)Nc1ccc2c(c1)C(=O)N(C)C[C@H](OC)[C@@H](C)CN[C@@H](C)CO2`?
Mtb BioA inh: -3

What do the screens show for `CN(C)CCNS(=O)(=O)c1ccc2c3c(cccc13)C(=O)N2`?
Mtb BioA inh: 1; GDH-TPI counter-1: 17; BH1578 lux ind: 0; FBA Mtb inh: 43*; Mtb FBA inh conf: -7; GDH-TPI counter-2: -4
